Consider 47 compounds from PubChem BioAssay AID2685 (National Center for Advancing Translational Sciences (NCATS), 2010).

Screen size: about 320,000 compounds; about 2,100 (0.66%) were called active. Roughly 53% stayed inconclusive and do not appear here. The sample holds actives, similar compounds and a random draw of the others, so the mix is not that of the screen. The call rests on the fitted dose curve; in most records, active means well fitted inhibition curve with a large enough effect in the signal ratio, with a control signal flat (not every such curve was filed as active); inconclusive means small, poorly fitted or top-dose-only effect, or effect the other way, or a change in a side signal; inactive means flat fitted curve, though single readings scatter; the % refers to the signal ratio.
Potency means the concentration at half of the fitted maximal effect.

A short description of this experiment: qHTS Assay for Lipid Storage Modulators in Drosophila S3 Cells.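 On cell number change: cells counted by Cell Tracker Red CMTPX staining in the red channel.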 On lipid storage change, negative = inhibition: on the % scale 0 is the no-effect control and ±100 the full control effect. Conditions: BODIPY lipid droplet fluorescence, 18-24 h, cells fed with added oleic acid; cell number change: measured here: cell count max response; series mostly up to 46.1 µM; lipid storage change, negative = inhibition: at the top concentration. In outline: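 Laser-scanning cytometry quantifies lipid droplet accumulation (500–530 nm total intensity; droplet/cell object ratio) in oleic acid-fed (400 uM added) Drosophila S3 cells treated with a concentration series. 20 uM Triacsin C defined 100% inhibition.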
(In general: qHTS replaces the single test concentration by a dilution series.)
Turning to `Cc1ccc(-c2ccc(CCC(=O)O)n2Cc2ccco2)cc1`, the “lipid storage change, negative = inhibition” value was 1.97% (inactive) and the cell number change came out at 19.5%.
Regarding `COC(=O)[C@@]12CCCCN1[C@H](c1ccc(SC3CCCCC3)cc1)[C@H]1C(=O)N(C)C(=O)[C@H]12`, the “lipid storage change, negative = inhibition” value was 11.4% (inactive).
Take `COCCn1c(-c2ccccc2)nc(=S)c2c1CC(C)(C)OC2`: the outcome was inactive.
In the case of `CCn1nc(NC(C)=O)c2cc3cccc(C)c3nc21`, the “lipid storage change, negative = inhibition” value is 16% (inactive).
For the compound `COc1cc(C(=O)O)cc(OC)c1OCc1cc(C(=O)O)oc1C`, the “lipid storage change, negative = inhibition” value is -16.4% (inactive) and the cell number change was determined as -10.9%.
In the same order, the values of `CC(C)(O)CC[C@@H](O)[C@](C)(O)[C@H]1CC[C@@]2(O)C3=CC(=O)[C@@H]4C[C@@H](O)[C@@H](O)C[C@]4(C)C3CC[C@]12C` (some centres not stated) are -9.22% (inactive) and -13.6%.
`O=C(NCC1COc2ccccc2O1)c1cccc(S(=O)(=O)N2CCOCC2)c1` (configuration not stated): the “lipid storage change, negative = inhibition” value was -2.13% (inactive) and the cell number change is -18%.
Turning to `Cc1ccccc1-n1nc(C)c2cc(C(=O)N3CCOCC3)sc21`, the “lipid storage change, negative = inhibition” value is 0.853% (inactive) and the cell number change turned out to be 4.65%.
In the same order, the values of `COCCn1c(SCC(=O)Nc2cc(C)on2)nc2c(c1=O)SC(C)C2` (configuration not stated) are 15.1% (inactive) and 9.04%.
In the same order, the values of `O=C(CN1C(=O)C2C3CCC(C3)C2C1=O)OCC(=O)c1cccc([N+](=O)[O-])c1` (configuration not stated) are 4.51% (inactive) and 2.72%.
On the same counts, the results for `COCCCNCCCOc1ccc(C)cc1Br` are 9.41% (inactive) and -14.3%.
Take `CCC(C(=O)NCc1ccco1)N(C(=O)CNS(=O)(=O)c1ccc(C)cc1)c1ccccc1F` (configuration not stated): the Potency was 1.16 µM (active) and the cell number change is 11.8%.
On to `COc1ccc(S(=O)(=O)N(C)c2ccc(C(=O)N3CCOCC3)cc2)cc1OC`, for which the result was inactive.
As to `OC(COc1ccccc1)CN1CCOCC1` (configuration not stated), the result was inactive and the cell number change was found to be 9.9%.
On the same counts, the results for `CCOc1ccc(S(=O)(=O)NC2CCCC2)cc1` are “inactive” and 13.5%.
On the same counts, the results for `O=C(CN1CCN(S(=O)(=O)c2ccccc2)CC1)Nc1ccc(Cl)c([N+](=O)[O-])c1` are “inactive” and 22%.
As for `COCCCNC(=O)CN(c1cccc(Cl)c1)S(C)(=O)=O`, the “lipid storage change, negative = inhibition” value was 4.41% (inactive) and the cell number change was -7.55%.
For `CCOC(=O)C1=C(C)NC(C)=C(C(=O)OCC)C1C(=O)OCC(=O)NC1(C#N)CCCCC1`, the lipid storage change, negative = inhibition was 18.2% [at 0.0737 µM] (inactive).
For the compound `N#Cc1nc(-c2cccs2)oc1NCc1ccc(Cl)cc1`, the compound was called inactive.
With `Cc1ccc(C(=O)Cn2c3[n+](c4ccccc42)CC(O)CS3)cc1` (configuration not stated), the compound was called inactive and the cell number change turned out to be 25.2%.
Turning to `CC(C(=O)Nc1ccc2c(c1)OCCO2)N(C)Cc1c(F)cccc1Cl` (configuration not stated), the “lipid storage change, negative = inhibition” value was 4.33% (inactive).
`CC12CN(S(=O)(=O)c3ccccc3)CC(C)(CN(S(=O)(=O)c3ccccc3)C1)C2`: the “lipid storage change, negative = inhibition” value was 1.31% (inactive) and the cell number change was 1.2%.
In the same order, the values of `COc1ccc(OCCCn2ccnc2)cc1` are 9.55% (inactive) and -3.82%.
In the same order, the values of `CCCCC1=CC2=CC(=O)C(C)(OC(=O)CC)C(=O)C2=CN1CCCCO` (configuration not stated) are 0.621% (inactive) and 9.55%.
On the same counts, the results for `COc1ccc([C@H]2CC(=O)C=C(c3ccc4c(c3)OCO4)C2)cc1` are -9.07% (inactive) and 2.65%.
Consider `CCOCCOc1cccc(C(=O)NC(c2ccccc2)C(C)C)c1` (configuration not stated), for which the “lipid storage change, negative = inhibition” value is -3.66% (inactive) and the cell number change worked out at 13.4%.
In the case of `O=C(N/N=C\c1cn(-c2ccccc2)nc1-c1ccccc1)c1ccc(Br)o1`, the Potency is 23.1 µM (active) and the cell number change is 6.81%.
As to `CCC(C)(C)NC(=O)CN(Cc1ccc2c(c1)OCO2)C(=O)CCC(=O)Nc1ccccn1`, the “lipid storage change, negative = inhibition” value was -29.1% (inactive).
Consider `COc1ccc(-c2cc(C(=O)N3CCN(c4ccccc4F)CC3)c3ccccc3n2)c(OC)c1`, for which the Potency was 3.26 µM (active) and the cell number change is -25.7%.
In the case of `CCOC(=O)c1sc(NC(=O)c2ccoc2C)c(C(N)=O)c1C`, the Potency was 0.731 µM (active) and the cell number change is -15.9%.
As for `O=C(COc1ccccc1)Nc1nc(-c2ccc(S(=O)(=O)N3CCOCC3)cc2)cs1`, the “lipid storage change, negative = inhibition” value was 24.2% (inactive) and the cell number change was -17.5%.
`CCOc1ccc(C(=O)CCC(=O)N(CC)CC(=O)NCc2cccs2)cc1`: the “lipid storage change, negative = inhibition” value was 14.6% (inactive) and the cell number change is 12.9%.
In the same order, the values of `CN(C1CCCC1)C1CCN(C(=O)CNC(=O)/C=C/c2cccc(C(F)(F)F)c2)CC1` are -1.31% (inactive) and 8.56%.
With `CC(C)[C@H](N)c1cn([C@@H](CC(N)=O)C(=O)N2CCNCC2)nn1`, the call was inactive and the cell number change amounted to 10%.
Take `Cc1cc(C)nc(SCC(=O)Nn2cnnc2)n1`: the “lipid storage change, negative = inhibition” value is -6.33% (inactive) and the cell number change is -0.845%.
For `CCn1cc(C2CC(=O)NC2=O)c2ccccc21` (configuration not stated), the outcome was inactive.
For `CCOC(=O)C1CCN(c2cc3c(cc2NC(=O)c2ccccc2)n(C)c(=O)n3C)CC1`, the Potency is 3.66 µM (active).
Turning to `O=C(NC(Cc1ccccc1)C(=O)O)C1CCCCC1` (configuration not stated), the result was inactive and the cell number change is -3.98%.
Consider `CCOC(=O)c1[nH]c(C)c(C(=O)NC2CCCCC2)c1C`, for which the “lipid storage change, negative = inhibition” value is 2% (inactive) and the cell number change was determined as -4.45%.
Take `Cc1cc(C)n(-c2nnc(C)c(=O)[nH]2)n1`: the “lipid storage change, negative = inhibition” value was 4.01% (inactive).
With `O=C(Nc1ccccc1N1CCCCC1)c1ccc(-c2ccc(Cl)cc2)o1`, the Potency was 14.6 µM (active) and the cell number change was determined as 1.36%.
Take `Cc1ccccc1NS(=O)(=O)c1ccc(OCC(=O)NCc2ccccn2)cc1`: the “lipid storage change, negative = inhibition” value was 5.38% (inactive) and the cell number change was found to be 6.59%.
Regarding `COc1ccc(NS(=O)(=O)c2cccc(C(=O)NCC(c3ccco3)N3CCCC3)c2)cc1` (configuration not stated), the “lipid storage change, negative = inhibition” value was 16.7% (inactive) and the cell number change was found to be 21.4%.
For `O=C(OCCOCCN=C1NS(=O)(=O)c2ccccc21)c1ccncc1`, the “lipid storage change, negative = inhibition” value is -5.87% (inactive) and the cell number change was 0.489%.
As for `CCCn1c(=O)c2sccc2n2c(CCCC(=O)NCc3ccco3)nnc12`, the Potency is 29.1 µM (active) and the cell number change was -3.77%.
As for `O=C(Oc1ccccc1)c1ccccc1OS(=O)(=O)c1ccccc1`, the Potency was 0.517 µM (active).
Consider `COC(=O)c1ccc(NC(=O)CN2CCCC2)cc1`, for which the “lipid storage change, negative = inhibition” value was -7.98% (inactive) and the cell number change was -13.3%.
